Among the test systems are T-47D breast; BT-549 breast; MDA-MB-435 melanoma; SW-620 colon; MCF7 breast; KM12 colon; HCC-2998 colon; HCT-116 colon.
Assay in all cases: NCI-60 one-dose screen, 48 h (100 = growth as untreated, 0 = no growth, -100 = all killed)
Holding throughout (conditions): 10 µM unless noted

Molecules are shown by their SMILES. Compounds without any hit were thinned out: in the full panel of roughly 83,000, 20% have a hit.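 Single-concentration screen, 48 h exposure, 96-well plates. Endpoint: percent growth. Below 10 = active.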 A number with no mark means an inactive call. Active and inactive are the calls of the source.

For the compound `CCCCCCCCCCCCCCCCCC1=NCCN1C(=O)OCCO`, the growth in the assay with T-47D breast is 57.3%; in the assay on BT-549 breast, 113%; in the assay on MDA-MB-435 melanoma it was -21.2% (active); in the assay with SW-620 colon, -76.8% (active); with MCF7 breast, -45.6% (active); in the assay with KM12 colon it was 21.4%.
For `CCCCOc1nc2ccc(Cl)cc2cc1/C=C/C(=O)/C=C1/CC(c2cc3cc(Cl)ccc3nc2OCCCC)Nc2ccccc2N1` (stereo unspecified), the growth with T-47D breast was 83.5%; with BT-549 breast it was 96.6%; in the assay on MDA-MB-435 melanoma, 104%; with SW-620 colon, 98.7%; with MCF7 breast, 74.2%; with HCC-2998 colon, 91.5%. The growth in the assay on KM12 colon is 101%.
Consider `O=C(Nc1ccccc1)c1sc(-c2cccc(C(F)(F)F)c2)cc1O`, for which the growth was 59.3% in the assay on T-47D breast; 70.8% in the assay on BT-549 breast; 77.9% in the assay with MDA-MB-435 melanoma; 76.1% in the assay with SW-620 colon; 74.7% with MCF7 breast; 98.2% in the assay on HCC-2998 colon. Further, the growth in the assay on KM12 colon is 92.3%.
Turning to `O=C1CSC(c2ccc(O)cc2)N1c1nnc(Cn2cnnc2)o1` (stereo unspecified), the growth was 92.3% in the assay with T-47D breast; 55.8% with BT-549 breast; -1.5% (active) in the assay on MDA-MB-435 melanoma; 67.4% in the assay on SW-620 colon; 93% in the assay on HCT-116 colon; 112% in the assay with HCC-2998 colon. In addition, the growth in the assay on KM12 colon was 49.9%.
Consider `O=C(CCc1nc(-c2cccc(Cl)c2)no1)Nc1ccccn1`, for which the growth in the assay on T-47D breast is 107%; in the assay on BT-549 breast, 95.7%; with MDA-MB-435 melanoma, 105%; in the assay on SW-620 colon it was 103%; in the assay with HCT-116 colon, 99.1%; with HCC-2998 colon, 97.7%. The growth in the assay with KM12 colon was 98%.
For `CN=C1C=CC(=C(c2ccc(N(C)C)cc2)c2ccc(N(C)C)cc2)C=C1`, the growth in the assay with T-47D breast is 3.04% (active); with BT-549 breast, -34.3% (active); with MDA-MB-435 melanoma it was -51% (active); in the assay on SW-620 colon, 3.29% (active); in the assay with HCT-116 colon, -7.21% (active); in the assay on HCC-2998 colon, -31% (active). Besides, the growth with KM12 colon was -76.2% (active).
Consider `COc1ccc(-c2cc(-c3ccc(Nc4nc(Nc5ccccc5)nc(Nc5ccc(Cl)cc5)n4)cc3)nc(N)c2C#N)cc1`, for which the growth was -32% (active) with T-47D breast; -50.6% (active) with BT-549 breast; -58.5% (active) in the assay with MDA-MB-435 melanoma; -45.6% (active) in the assay with SW-620 colon; -32.7% (active) in the assay on MCF7 breast; -12.5% (active) with KM12 colon.
On to `CN1CCN(c2ccc(Nc3ncc(Cl)c(NC[C@@H]4CCCO4)n3)cc2)CC1`, for which the growth was 62.2% in the assay on T-47D breast; 33.3% in the assay with BT-549 breast; 44% in the assay on MDA-MB-435 melanoma; 7.44% (active) with SW-620 colon; 9.61% (active) in the assay with MCF7 breast; 9.71% (active) in the assay with KM12 colon.
As for `CN1C[C@@H](c2ccc(Cl)cc2)[C@]2(NC(=S)N(c3ccc(F)c(Cl)c3)C2=O)[C@@]12C(=O)NC1C=CC(Cl)=C[C@H]12` (stereo partly specified), the growth was 21% with T-47D breast; 21.6% in the assay on BT-549 breast; 56.8% with MDA-MB-435 melanoma; 62.2% in the assay with SW-620 colon; 18% in the assay on MCF7 breast; 77.8% with HCC-2998 colon. In addition, the growth in the assay with KM12 colon was 55%.
For `COc1cc(C(=O)/C=C/c2c(C(F)(F)F)nc3ccccn23)cc(OC)c1OC`, the growth in the assay with T-47D breast is 8.03% (active); with BT-549 breast, 10.4%; in the assay with MDA-MB-435 melanoma, -10.2% (active); with SW-620 colon, -29.6% (active); in the assay with MCF7 breast it was -44.7% (active); in the assay with KM12 colon it was -82.7% (active).
Consider `CCN(CC)CCCC(C)NCc1ccccc1` (stereo unspecified), for which the growth in the assay with T-47D breast was 105%; with BT-549 breast it was 85.2%; in the assay on MDA-MB-435 melanoma, 100%; in the assay on SW-620 colon it was 105%; in the assay on MCF7 breast, 93.8%; in the assay with KM12 colon it was 96.9%.
On to `CC1(C)N=C(N)N=C(N)N1c1ccc(Cl)c(Cl)c1`, for which the growth was 69.8% in the assay with T-47D breast; 42.9% with BT-549 breast; 27.4% with MDA-MB-435 melanoma; 43.1% in the assay on SW-620 colon; 24.9% with HCT-116 colon; 20.8% in the assay with HCC-2998 colon. The growth in the assay with KM12 colon was 38.8%.
Take `NS(=O)(=O)c1cn(-c2ncnc3nc[nH]c23)ccc1=O`: the growth in the assay on T-47D breast is 76.7%; in the assay on BT-549 breast it was 109%; in the assay on MDA-MB-435 melanoma, 103%; in the assay with SW-620 colon it was 95.1%; in the assay on HCT-116 colon, 94.5%; in the assay on HCC-2998 colon it was 107%. In the assay with KM12 colon, the growth was 92.9%.
Regarding `CCCCN1CCN(c2ccc3nc(-c4ccc5nc(-c6cc(OC)c(OC)c(OC)c6)[nH]c5c4)[nH]c3c2)CC1`, the growth in the assay on T-47D breast was 66%; in the assay with BT-549 breast it was 80.2%; in the assay with MDA-MB-435 melanoma, 53.5%; in the assay on SW-620 colon it was 60.3%; in the assay with MCF7 breast, 19.9%; in the assay on HCC-2998 colon it was 100%. For the same compound, the growth in the assay on KM12 colon is 59.3%.
Consider `Clc1ccc(-c2nnc(Cn3ccnc3)o2)cc1`, for which the growth in the assay on T-47D breast is 100%; in the assay on BT-549 breast it was 120%; in the assay on MDA-MB-435 melanoma, 105%; in the assay with SW-620 colon it was 98.6%; with HCT-116 colon it was 90.5%; in the assay on HCC-2998 colon, 110%. In the assay with KM12 colon, the growth is 105%.
Turning to `Cc1cc(-c2noc(C(F)(F)F)n2)ccc1N1CCN(c2cc(C(=O)N(C)C)no2)CC1`, the growth in the assay with T-47D breast is 46.6%; in the assay on BT-549 breast, 66.6%; in the assay on MDA-MB-435 melanoma, 71%; with SW-620 colon, 84.7%; in the assay with MCF7 breast, 55.5%; in the assay with HCC-2998 colon, 80.8%. For the same compound, the growth with KM12 colon is 85.2%.
Consider `CCCCCCCCn1cc(C2=C(c3coc4ccc(OC)cc34)C(=O)NC2=O)c2ccccc21`, for which the growth in the assay with T-47D breast is 115%; with BT-549 breast, 87.4%; in the assay on MDA-MB-435 melanoma it was 102%; with SW-620 colon it was 99.1%; in the assay with HCT-116 colon it was 104%; in the assay with HCC-2998 colon it was 104%. In addition, the growth with KM12 colon was 104%.
As to `COc1cc(/C=C2\C=C(c3ccccc3)N(CCc3ccccc3)C2=O)cc(OC)c1OC`, the growth is 56.9% with T-47D breast; 91.3% in the assay on BT-549 breast; 89.5% with MDA-MB-435 melanoma; 85.2% in the assay on SW-620 colon; 52.2% with HCT-116 colon; 102% in the assay with HCC-2998 colon. In addition, the growth in the assay on KM12 colon was 80.6%.

The values above are taken from PubChem BioAssay (NCI).
